PostGolgi yeast: growth inhibition of a yeast mutant, post-Golgi transport screen; AID 739; 0.9% of 98,000 active; inhibition, % at 10 µM; post-Golgi transport phenotypic cell assay;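 also: yeast cells grown in 1536-well plates; yeast grown about 18 h at 30C before absorbance read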
CYP2C9 act: increases human cytochrome P450 2C9 activity. recombinant CYP2C9, luciferin-H conversion, luminescence; active compounds read high; factor 1 = untreated enzyme, 0 = blocked. activation factor at 5 µM. 1.4% of 96,000 active;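 active = activation factor of 2 or more for CYP2C9 at a 5 µM dose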
Target sequence (P11712 whole entry, looked up): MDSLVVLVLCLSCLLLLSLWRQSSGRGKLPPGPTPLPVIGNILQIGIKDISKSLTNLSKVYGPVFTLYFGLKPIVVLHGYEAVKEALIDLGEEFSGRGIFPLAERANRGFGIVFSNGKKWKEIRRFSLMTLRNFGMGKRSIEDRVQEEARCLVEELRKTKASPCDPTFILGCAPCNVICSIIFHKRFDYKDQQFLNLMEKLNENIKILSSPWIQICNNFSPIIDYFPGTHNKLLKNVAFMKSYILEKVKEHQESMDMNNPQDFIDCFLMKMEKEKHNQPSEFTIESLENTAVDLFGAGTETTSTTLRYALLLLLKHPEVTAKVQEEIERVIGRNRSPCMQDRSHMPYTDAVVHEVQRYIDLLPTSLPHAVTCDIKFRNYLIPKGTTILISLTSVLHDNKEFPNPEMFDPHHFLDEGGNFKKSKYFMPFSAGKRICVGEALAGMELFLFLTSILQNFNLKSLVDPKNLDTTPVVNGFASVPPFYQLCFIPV
CYP2C19 inh: human CYP2C19 inhibition; AID 778; P33261; 21% of 96,000 active; inhibition, % at 5 µM; CYP2C19 Supersomes, luciferin-H EGE luminescence, 30 min;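 active = CYP2C19 inhibition above a set limit at 5 µM in the primary screen, cut at about 50% in these data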
CYP2C19 activ: cytochrome P450 2C19 (human) activation; AID 1025; P33261; activation factor at 5 µM; 96,000 tested, under 10 active; recombinant CYP2C19, luciferin-H EGE luminescence; active compounds read high; 0 = fully inhibited enzyme, 1 = untreated enzyme;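 active = activation factor of at least 2 at 5 µM in the primary screen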
PostGolgi ctrl: inhibits growth of the yeast control strain. efflux-deficient yeast background strain, growth absorbance A615, 16 h. inhibition, % at 10 µM. 5% of 98,000 active. AID 738
CYP2C9 inh: human CYP2C9 inhibition | P11712 | CYP2C9 Supersomes, luciferin-H conversion, luminescence | inhibition, % at 5 µM | 20% of 96,000 active | AID 777;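 active = blocking of liver enzyme CYP2C9 beyond about 50% at 5 µM, limit read from the data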
Of the large screens only hits and unclear results are named; the others gave an inactive call. Not all results are given here. Rule as the data show it, unless noted: active = inhibition above about 30%; inactive = the rest.

CC(=O)c1cccc(NC(=S)NC(=O)C(C)C)c1	CYP2C9 inh 52
COC(=O)C(C(=O)OC)C(C)C(C(=O)OC)C(=O)OC	none
NC(=O)c1cc(S(=O)(=O)NC2CCCCC2)co1	none
Cc1ccc(CC2CC(=O)N(c3nc4ccccc4n3C)C2=O)cc1 (stereo unspecified)	none
COc1cccc(NC(=O)Cn2c(=O)c3c(ncn3Cc3ccccc3)n(Cc3ccccc3)c2=O)c1	none
Cc1cc(C)cc(N(CC(=O)NC2CCCCC2)C(=O)c2ccc(C)s2)c1	none
CCOc1ccc(C2C(C#N)=C(N)SC(N)=C2C#N)cc1OC	CYP2C19 inh 54.2, CYP2C9 inh 91.4
COc1ccc2c(c1)-c1ccccc1S(=O)(=O)N2C	none
CC1(C)CC2(CCO1)OC(=O)CC2C(=O)Nc1cccc2ccccc12 (stereo unspecified)	none
O=C(NC1=NCCS1)C1CC2CCC1C2 (stereo unspecified)	none
CCOC(=O)N1CCN(C(=O)CSCc2ccc(C)cc2)CC1	none
COc1cc(NS(=O)(=O)c2ccc(OC)c(C)c2C)c(OC)cc1Cl	CYP2C19 inh 99, PostGolgi ctrl 36, CYP2C9 inh 99
CC(C)(C)NC(=O)CSc1nnnn1C(C)(C)C	none
COc1cccc(C(=O)CN(C(=O)c2ccc(Cl)c(Cl)c2)N2C(=O)c3ccccc3C2=O)c1	none
O=C(CN(C(=O)Cn1nnc(-c2cccs2)n1)c1ccc2c(c1)OCCO2)NCC1CCCO1 (stereo unspecified)	CYP2C9 inh 88
CCOC(=O)C1CCN(C(=O)C2c3ccccc3C(=O)N(C)C2c2ccc(OC)cc2)CC1 (stereo unspecified)	none
CNC(=O)COC(=O)c1ccc(-c2nc3ccccc3s2)s1	CYP2C19 inh 93.8, CYP2C9 inh 72.1
Cc1nn(-c2ccccc2)c(C)c1/C=N/NC(=O)CSc1nc2ccccc2c(=O)n1-c1ccc(Br)cc1	CYP2C9 inh 51
COc1ccc(C(=O)NCC(c2ccc(F)cc2)N2CCOCC2)cc1S(=O)(=O)N1CCCC1 (stereo unspecified)	CYP2C19 inh 92
COCCNC(=O)CSc1nc2cc3c(cc2c(=O)n1Cc1ccco1)OCO3	CYP2C19 inh 93, CYP2C9 inh 53
O=C(c1ccc(C(=O)N2CCCc3ccccc32)s1)N1CCCc2ccccc21	PostGolgi yeast 105, CYP2C19 inh 50, PostGolgi ctrl 100
CCNCCNC(=O)c1c(O)c2ccccc2n(CC)c1=O	PostGolgi ctrl 41
O=S1(=O)N=C2CCCN2C(c2ccc(F)cc2)N1 (stereo unspecified)	none
CCOC(=O)C1CCCN(c2cc(C)nc3cc(-c4ccc(F)cc4)nn23)C1 (stereo unspecified)	PostGolgi ctrl 42, CYP2C9 inh 67
COC(=O)C1=C(C)NC(=O)C1(Nc1ccc(Cl)cn1)C(F)(F)F (stereo unspecified)	CYP2C19 inh 70
O=c1[nH]n(-c2ccc(Cl)cc2)c2ncccc12	none
CN1CCN(NC(=O)c2ccc(Cl)c([N+](=O)[O-])c2)CC1	none
CC(=O)Nc1cc(C(=O)N2CCCC2)ccc1S(=O)(=O)c1ccc(Cl)cc1	none
S=c1[nH]nc(-c2ccccc2)n1CC1CCCO1 (stereo unspecified)	none
CCOC(=O)C1CCCN(C(=O)c2cccs2)C1 (stereo unspecified)	none
O=C(N1CCC(O)(c2cccnc2)CC1)C12CC3CC(CC(C3)C1)C2	none
Cc1ccc(-c2noc(CCC(=O)N3CCCc4ccccc43)n2)cc1	CYP2C19 inh 85, CYP2C9 inh 95
CCCCC(=O)NC1(C(F)(F)F)C(=O)N(CC(C)C)C2=C1C(=O)CC(C)(C)C2 (stereo unspecified)	PostGolgi ctrl 31
CCCCOc1ccc(C(=O)NCc2ccccn2)cc1	PostGolgi ctrl 35.3
CCNC(=O)CN(C1CCCCC1)S(=O)(=O)c1ccc(F)cc1	none
CC1=C(C(=O)OC(C)C)C(c2ccco2)NC(=O)N1 (stereo unspecified)	none
Cc1cc2c(s1)c1cnn(Cc3ccccc3F)c(=O)c1n2C	CYP2C19 inh 51
CC(=O)c1cccc(Nc2nc(-c3cccc([N+](=O)[O-])c3)cs2)c1	CYP2C9 inh 57
O=C(CC1C(=O)N(c2ccc(Cl)cc2)C(=S)N1CCc1ccncc1)Nc1ccc(F)cc1 (stereo unspecified)	CYP2C19 inh 85, CYP2C9 inh 95
CC(C)Oc1ccc(C(CC(=O)O)NC(=O)CSc2ncn[nH]2)cc1 (stereo unspecified)	none
O=c1c2c3n(c(=S)nc2[nH]n1-c1ccccc1)CCCCC3	PostGolgi ctrl 62
C=CCOc1cccc(C2C(C(=O)c3ccco3)=C(O)C(=O)N2CCN(CC)CC)c1 (stereo unspecified)	none
Cc1n[nH]c(C)c1S(=O)(=O)N1CCN(C(=O)c2ccco2)CC1	none
C=C(C)COc1ccc(-c2[nH]ncc2-c2ccc(OC)c(OC)c2)c(O)c1	none
CC(=O)Nc1nc(C)c(-c2csc(Nc3cccc([N+](=O)[O-])c3)n2)s1	CYP2C19 inh 83, CYP2C9 inh 89
O=C(CCCN1C(=O)c2ccccc2C1=O)NCc1cccnc1	none
Brc1ccc(-c2nn3c(-c4ccncc4)nnc3s2)o1	CYP2C19 inh 69 (no result: PostGolgi yeast, PostGolgi ctrl)
CC(=O)SCC(C)C(=O)NCc1ccccc1 (stereo unspecified)	CYP2C19 inh 63.5
COc1ccc(Nc2nc(C)cc(C)c2C(N)=O)c(OC)c1	none
Cc1ccccc1-n1c(=O)cc(N2CCc3ccccc32)[nH]c1=O	none
CC(=O)c1cccc(NC(=O)NCCS(C)=O)c1 (stereo unspecified)	none
Cc1ccc(NC(=O)c2ccc(S(=O)(=O)NCC3CCCO3)cc2)cc1 (stereo unspecified)	none
CCC(=O)N(CC(=O)Nc1sc(C)c(C)c1C(N)=O)C1CCCCC1	none
COc1cccc(NC(=O)c2oc3ccccc3c2NC(=O)C(C)(C)C)c1	CYP2C9 inh 80.6
Cc1nn(CC(=O)Nc2nnc(CC(=O)N3CCCC3)s2)c(=O)c2ccccc12	none (no result: PostGolgi yeast, PostGolgi ctrl)
CCCCOc1ccc(CNC(=O)NS(=O)(=O)c2ccc(OCC)cc2)cc1	CYP2C9 inh 86
CCOC(=O)c1c(C(C)(C)C)oc2ccc(OCC#N)cc12	CYP2C9 inh 57.1
Cc1noc(NS(=O)(=O)c2ccc(N3C(=O)c4ccccc4C3=O)cc2)c1C	none
Cc1nnc(N(CCC#N)CCC#N)s1	none
Cc1cc(C(=O)NCc2cc(C)n(C)n2)sc1-c1ccccc1	CYP2C19 inh 59
CCc1ccc(NC(=O)C(C)Nc2ccc(S(=O)(=O)NC(C)=O)cc2)cc1 (stereo unspecified)	none
COC(=O)CSc1nc2c(c(-c3ccc(C)o3)c1C#N)CCCC2	none
O=C(NCCN1CCOCC1)C1CCC(CNS(=O)(=O)c2ccc(Cl)cc2)CC1 (stereo unspecified)	none
CCCCNC(=O)c1cc2c(=O)n3cccc(C)c3nc2n(Cc2ccccc2)c1=N	CYP2C9 inh 64
C=CCn1c(=O)c2ccccc2n2c(SC(C)C(=O)Nc3nc(-c4ccccc4)cs3)nnc12 (stereo unspecified)	none (no result: CYP2C9 act, CYP2C19 inh, CYP2C19 activ, CYP2C9 inh)
